From the supplement of paper PMC10849652
Of roughly 7,900 targets only a part is listed; those with a hit were picked by preference. About 0.6% of all pairs of compound and target were hits. A number with no mark means an inactive call.

Tests used:
Experiment in all cases: log2 fold change, soluble protein after heating vs DMSO (PISA); higher = thermal stabilisation; K562 cells, 10 uM, 30 min; active = over 0.2 and 3.5 SD of the protein, either way, in both replicates (recomputed)
[1] = compound: CC1=C(C=C(C=C1)NC(=O)C2=CC(=CC=C2)C(C)(C)C#N)NC3=CC4=C(C=C3)N=CN(C4=O)C
Procedure, shortened: (§1)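 Quantification of soluble protein used TMTpro 16plex LC-MS/MS, with channel sums equalised. Samples were the supernatant after 21,000xg for 90 min of pooled aliquots from K562 cells (2×10^6 cells/mL) treated with 10 μM compound for 30 min, heated for 3 min over 48°C-58°C, and extracted in PBS with 0.5% NP-40 at 4°C. Values, from duplicates, describe thermal stability against control samples on a log2 fold-change scale.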

[2] = compound: CC1=C(C=C(C=C1)NC(=O)C2=CC(=CC=C2)N(C)C)NC(=O)C3=CC=C(C=C3)O
Procedure, shortened: as §1

[3] = compound: CC1=CC=C(C=C1)SC2=C3C=C(SC3=CN=C2)C(=O)N
Procedure, shortened: as §1

[4] = compound: CC1=NC(=CC=C1)C2=C(N=C(N2)C(C)(C)C)C3=CC4=NC=CN=C4C=C3
Procedure, shortened: as §1

Nexturastat A = compound: CCCCN(Cc1ccc(C(=O)NO)cc1)C(=O)Nc1ccccc1 [Nexturastat A]
Procedure, shortened: as §1

vemurafenib = compound: CCCS(=O)(=O)Nc1ccc(F)c(C(=O)c2c[nH]c3ncc(-c4ccc(Cl)cc4)cc23)c1F [vemurafenib]
Procedure, shortened: as §1

[5] = compound: CCCS(=O)(=O)Nc1ccc(F)c(C(=O)c2c[nH]c3ncc(Cl)cc23)c1F
Procedure, shortened: as §1

[6] = compound: CCCc1cc(C)[nH]c(=O)c1CNC(=O)c1cc(-c2ccnc(N3CCN(C)CC3)c2)cc2c1cnn2C(C)C
Procedure, shortened: as §1

givinostat = compound: CCN(CC)Cc1ccc2cc(COC(=O)Nc3ccc(C(=O)NO)cc3)ccc2c1 [givinostat]
Procedure, shortened: as §1

barasertib = compound: CCN(CCCOc1ccc2c(Nc3cc(CC(=O)Nc4cccc(F)c4)[nH]n3)ncnc2c1)CCOP(=O)(O)O [barasertib]
Procedure, shortened: as §1

[7] = compound: CC[C@@H]1C(=O)N(C)c2cnc(Nc3ccc(C(=O)NC4CCN(C)CC4)cc3OC)nc2N1C1CCCC1
Procedure, shortened: as §1

volasertib = compound: CC[C@@H]1C(=O)N(C)c2cnc(Nc3ccc(C(=O)N[C@H]4CC[C@H](N5CCN(CC6CC6)CC5)CC4)cc3OC)nc2N1C(C)C [volasertib]
Procedure, shortened: as §1

[8] = compound: CC[C@H](C)N1C=C(C2=C(C=C(C=C21)C3=CN=C(C=C3)N4CCNCC4)C(=O)NCC5=C(C=C(NC5=O)C)C)C
Procedure, shortened: as §1

epoxomicin = compound: CC[C@H](C)[C@@H](C(=O)N[C@@H]([C@@H](C)O)C(=O)N[C@@H](CC(C)C)C(=O)[C@]1(CO1)C)NC(=O)[C@H]([C@@H](C)CC)N(C)C(=O)C [epoxomicin]
Procedure, shortened: as §1

[9] = compound: CCn1c(C(=O)N(C2CC2)C2CC2)cc2c3c(ncn3C)c(Nc3cc(C)n(C)n3)nc21
Procedure, shortened: as §1

[10] = compound: CCn1cc(-c2ccnc3[nH]c(-c4cccc(CN(C)C)c4)cc23)c(-c2ccc(NC(=O)N(C)C)cc2)n1
Procedure, shortened: as §1

[11] = compound: CN(C)CC(=O)Nc1ccc2[nH]c(=O)c3ccccc3c2c1
Procedure, shortened: as §1

rosiglitazone = compound: CN(CCOC1=CC=C(C=C1)C[C@H]2C(=O)NC(=O)S2)C3=CC=CC=N3 (racemic) [rosiglitazone]
Procedure, shortened: as §1

[12] = compound: CN1C2=C(C3=C1C(=O)N(N=C3)CC4=CC(=CC=C4)N)SC(=C2)S(=O)C
Procedure, shortened: as §1

[13] = compound: CN1CCC(CNc2ccc3ncc(-c4cccc(OC(F)(F)F)c4)n3n2)CC1
Procedure, shortened: as §1

UniProt Q8N5C7, sequence (Q8N5C7 whole entry, looked up): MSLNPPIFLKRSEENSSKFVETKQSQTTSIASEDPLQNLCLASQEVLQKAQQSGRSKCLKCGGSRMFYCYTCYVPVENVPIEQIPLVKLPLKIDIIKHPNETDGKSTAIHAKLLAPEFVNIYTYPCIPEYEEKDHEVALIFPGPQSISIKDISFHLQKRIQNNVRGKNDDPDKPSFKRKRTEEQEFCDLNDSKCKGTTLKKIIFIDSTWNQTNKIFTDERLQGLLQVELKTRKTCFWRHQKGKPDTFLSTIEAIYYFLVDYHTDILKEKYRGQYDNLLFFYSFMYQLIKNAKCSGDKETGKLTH
UniProt Q8TAG9, sequence (Q8TAG9 whole entry, looked up): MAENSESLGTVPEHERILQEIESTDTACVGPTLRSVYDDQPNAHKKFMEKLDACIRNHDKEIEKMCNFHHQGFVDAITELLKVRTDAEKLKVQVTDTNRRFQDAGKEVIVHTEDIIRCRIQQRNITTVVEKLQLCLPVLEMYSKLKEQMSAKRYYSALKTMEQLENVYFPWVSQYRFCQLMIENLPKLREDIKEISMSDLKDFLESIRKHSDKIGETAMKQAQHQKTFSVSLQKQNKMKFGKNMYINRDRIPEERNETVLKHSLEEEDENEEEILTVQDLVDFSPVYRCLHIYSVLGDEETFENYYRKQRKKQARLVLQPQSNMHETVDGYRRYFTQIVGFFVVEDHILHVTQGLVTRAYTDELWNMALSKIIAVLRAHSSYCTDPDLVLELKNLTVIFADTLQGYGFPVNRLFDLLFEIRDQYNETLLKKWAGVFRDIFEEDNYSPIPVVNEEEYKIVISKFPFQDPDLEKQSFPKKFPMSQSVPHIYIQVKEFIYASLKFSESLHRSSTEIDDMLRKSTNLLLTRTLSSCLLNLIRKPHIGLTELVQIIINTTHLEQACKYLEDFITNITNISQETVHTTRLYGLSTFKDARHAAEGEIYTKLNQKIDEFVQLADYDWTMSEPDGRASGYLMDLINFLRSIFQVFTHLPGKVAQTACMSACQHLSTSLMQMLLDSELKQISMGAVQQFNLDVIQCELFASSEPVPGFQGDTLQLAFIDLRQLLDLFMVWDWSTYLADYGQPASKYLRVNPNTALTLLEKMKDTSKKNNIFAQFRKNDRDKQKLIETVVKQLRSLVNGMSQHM
UniProt Q9Y5Q0, sequence (Q9Y5Q0 whole entry, looked up): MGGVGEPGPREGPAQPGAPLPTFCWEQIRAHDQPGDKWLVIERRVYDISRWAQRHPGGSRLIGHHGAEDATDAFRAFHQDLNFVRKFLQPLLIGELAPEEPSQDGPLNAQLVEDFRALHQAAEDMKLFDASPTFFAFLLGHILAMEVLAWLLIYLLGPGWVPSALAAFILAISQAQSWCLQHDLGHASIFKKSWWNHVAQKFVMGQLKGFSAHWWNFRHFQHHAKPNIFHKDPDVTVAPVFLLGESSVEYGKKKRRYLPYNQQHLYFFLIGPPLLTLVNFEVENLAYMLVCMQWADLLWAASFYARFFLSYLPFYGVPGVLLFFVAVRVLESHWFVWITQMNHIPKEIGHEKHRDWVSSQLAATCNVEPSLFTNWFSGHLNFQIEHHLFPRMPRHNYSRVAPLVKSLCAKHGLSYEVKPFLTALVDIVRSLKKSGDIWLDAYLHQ
UniProt Q9NVR5, sequence (Q9NVR5 whole entry, looked up): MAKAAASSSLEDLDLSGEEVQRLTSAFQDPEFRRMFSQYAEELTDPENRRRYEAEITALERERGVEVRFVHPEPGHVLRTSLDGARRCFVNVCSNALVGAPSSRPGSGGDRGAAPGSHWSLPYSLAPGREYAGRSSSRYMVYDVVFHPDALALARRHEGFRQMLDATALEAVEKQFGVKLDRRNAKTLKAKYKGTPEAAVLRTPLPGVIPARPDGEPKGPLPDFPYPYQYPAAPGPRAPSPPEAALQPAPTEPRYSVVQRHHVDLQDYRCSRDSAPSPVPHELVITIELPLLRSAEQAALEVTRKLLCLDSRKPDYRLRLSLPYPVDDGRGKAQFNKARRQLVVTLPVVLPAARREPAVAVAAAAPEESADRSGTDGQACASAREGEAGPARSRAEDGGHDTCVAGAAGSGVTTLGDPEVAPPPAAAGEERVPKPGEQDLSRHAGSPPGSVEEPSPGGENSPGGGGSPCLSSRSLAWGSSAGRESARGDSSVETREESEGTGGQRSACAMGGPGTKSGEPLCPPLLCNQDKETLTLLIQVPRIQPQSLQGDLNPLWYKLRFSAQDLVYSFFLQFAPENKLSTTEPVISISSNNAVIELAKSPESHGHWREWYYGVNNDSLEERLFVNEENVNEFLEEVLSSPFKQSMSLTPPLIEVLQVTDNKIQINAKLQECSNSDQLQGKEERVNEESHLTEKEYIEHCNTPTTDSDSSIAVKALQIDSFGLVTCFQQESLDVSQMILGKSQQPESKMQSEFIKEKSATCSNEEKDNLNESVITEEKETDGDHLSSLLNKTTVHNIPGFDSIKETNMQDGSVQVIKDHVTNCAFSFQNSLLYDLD
UniProt Q96CS3, sequence (Q96CS3 whole entry, looked up): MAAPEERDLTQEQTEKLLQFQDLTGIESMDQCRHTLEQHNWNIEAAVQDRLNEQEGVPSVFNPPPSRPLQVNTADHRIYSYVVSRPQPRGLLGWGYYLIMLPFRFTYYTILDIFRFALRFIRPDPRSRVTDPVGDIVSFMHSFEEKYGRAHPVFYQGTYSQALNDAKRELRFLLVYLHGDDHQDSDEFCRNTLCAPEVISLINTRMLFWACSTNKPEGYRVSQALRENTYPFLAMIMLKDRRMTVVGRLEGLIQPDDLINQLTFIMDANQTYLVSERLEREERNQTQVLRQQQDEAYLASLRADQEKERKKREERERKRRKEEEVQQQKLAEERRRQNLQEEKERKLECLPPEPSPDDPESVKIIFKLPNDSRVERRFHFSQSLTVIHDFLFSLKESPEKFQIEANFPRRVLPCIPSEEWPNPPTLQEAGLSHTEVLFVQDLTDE
UniProt O76075, sequence (O76075 whole entry, looked up): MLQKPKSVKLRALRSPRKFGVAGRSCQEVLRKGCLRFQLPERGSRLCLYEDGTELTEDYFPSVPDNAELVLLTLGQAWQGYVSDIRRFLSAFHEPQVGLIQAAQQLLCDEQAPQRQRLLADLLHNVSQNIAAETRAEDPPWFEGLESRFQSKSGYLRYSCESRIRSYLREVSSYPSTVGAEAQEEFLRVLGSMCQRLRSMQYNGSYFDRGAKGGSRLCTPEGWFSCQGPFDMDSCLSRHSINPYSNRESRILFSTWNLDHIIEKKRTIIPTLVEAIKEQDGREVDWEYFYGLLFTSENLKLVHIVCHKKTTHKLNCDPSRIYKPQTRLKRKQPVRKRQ
UniProt P49366, sequence (P49366 whole entry, looked up): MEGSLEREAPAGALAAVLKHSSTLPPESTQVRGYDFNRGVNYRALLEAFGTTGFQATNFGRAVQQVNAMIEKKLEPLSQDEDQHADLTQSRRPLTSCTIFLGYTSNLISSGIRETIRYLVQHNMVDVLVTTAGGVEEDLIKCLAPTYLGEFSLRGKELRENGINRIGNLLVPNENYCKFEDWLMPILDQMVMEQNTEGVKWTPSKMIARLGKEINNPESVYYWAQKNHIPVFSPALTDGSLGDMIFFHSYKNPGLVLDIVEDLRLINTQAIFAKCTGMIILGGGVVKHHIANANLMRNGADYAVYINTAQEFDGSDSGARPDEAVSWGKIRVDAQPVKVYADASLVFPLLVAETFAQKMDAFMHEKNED
UniProt Q6V1X1, sequence (Q6V1X1 whole entry, looked up): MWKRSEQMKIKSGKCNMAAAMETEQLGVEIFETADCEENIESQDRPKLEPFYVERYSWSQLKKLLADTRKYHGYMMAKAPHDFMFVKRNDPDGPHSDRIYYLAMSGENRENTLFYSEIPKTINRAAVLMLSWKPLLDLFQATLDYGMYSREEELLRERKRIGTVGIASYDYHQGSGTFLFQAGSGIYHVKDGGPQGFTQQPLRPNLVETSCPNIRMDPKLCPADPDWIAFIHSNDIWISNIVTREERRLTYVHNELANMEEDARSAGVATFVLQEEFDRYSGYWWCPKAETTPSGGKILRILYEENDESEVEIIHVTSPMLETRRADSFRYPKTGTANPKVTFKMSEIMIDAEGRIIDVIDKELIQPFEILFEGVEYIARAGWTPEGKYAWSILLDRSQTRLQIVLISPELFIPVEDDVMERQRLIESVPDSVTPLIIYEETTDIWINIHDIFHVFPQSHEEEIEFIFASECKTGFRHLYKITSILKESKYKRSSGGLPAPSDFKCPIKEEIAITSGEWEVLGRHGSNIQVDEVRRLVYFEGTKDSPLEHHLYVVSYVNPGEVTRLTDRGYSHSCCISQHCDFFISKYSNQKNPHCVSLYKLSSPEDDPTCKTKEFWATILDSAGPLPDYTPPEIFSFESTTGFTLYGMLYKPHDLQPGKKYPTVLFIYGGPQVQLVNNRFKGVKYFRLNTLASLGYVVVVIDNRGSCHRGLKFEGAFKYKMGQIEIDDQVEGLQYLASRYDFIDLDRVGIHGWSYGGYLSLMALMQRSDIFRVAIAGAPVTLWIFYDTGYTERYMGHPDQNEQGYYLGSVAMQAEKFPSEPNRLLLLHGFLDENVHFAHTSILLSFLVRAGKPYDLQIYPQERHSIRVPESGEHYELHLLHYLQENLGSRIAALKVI
UniProt Q96F86, sequence (Q96F86 whole entry, looked up): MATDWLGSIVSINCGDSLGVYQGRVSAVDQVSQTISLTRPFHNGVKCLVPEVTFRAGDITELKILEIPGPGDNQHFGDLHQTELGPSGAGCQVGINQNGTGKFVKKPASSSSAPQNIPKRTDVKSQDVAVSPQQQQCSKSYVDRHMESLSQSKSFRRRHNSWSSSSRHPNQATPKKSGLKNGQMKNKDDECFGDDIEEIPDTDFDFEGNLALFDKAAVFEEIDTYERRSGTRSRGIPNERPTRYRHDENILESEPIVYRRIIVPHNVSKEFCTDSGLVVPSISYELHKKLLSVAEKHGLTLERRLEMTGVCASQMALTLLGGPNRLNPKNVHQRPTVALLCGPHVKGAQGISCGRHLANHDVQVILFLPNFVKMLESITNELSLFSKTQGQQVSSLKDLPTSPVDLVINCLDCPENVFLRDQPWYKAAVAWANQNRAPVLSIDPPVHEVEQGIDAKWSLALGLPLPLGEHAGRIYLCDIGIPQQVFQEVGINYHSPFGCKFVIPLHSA

Target	log2 fold change [1]	log2 fold change [2]	log2 fold change [3]	log2 fold change [4]	log2 fold change (Nexturastat A)	log2 fold change (vemurafenib)	log2 fold change [5]	log2 fold change [6]	log2 fold change (givinostat)	log2 fold change (barasertib)	log2 fold change [7]	log2 fold change (volasertib)	log2 fold change [8]	log2 fold change (epoxomicin)	log2 fold change [9]	log2 fold change [10]	log2 fold change [11]	log2 fold change (rosiglitazone)	log2 fold change [12]	log2 fold change [13]
ERCC6 (UniProt Q03468)	-0.127	-0.038	0.005	-0.038	-0.126	0.064	0.074	-0.017	0.071	0.065	0.072	-0.135	-0.06	0.015	0.074	-0.091	0.004	-0.221	-0.009	0.08
DTYMK (UniProt P23919)	-0.001	0.05	0	0.015	-0.009	-0.017	-0.069	-0.1	-0.007	-0.011	0.044	0.171	-0.03	0.039	-0.053	-0.245 (active)	0.01	0.056	-0.04	-0.037
FAF2 (UniProt Q96CS3)	0.015	-0.021	0.008	-0.016	0.009	0.038	0.008	-0.039	0.036	0.021	-0.095	-0.322 (active)	0.002	-0.046	0.006	0.018	0.037	0.029	0.016	-0.069
DFFB (UniProt O76075)	-0.023	-0.013	0.013	0.019	-0.04	0.055	0	-0.109	-0.059	0.034	0.049	0.036	0.104	0.039	-0.057	0.028	-0.036	0	-0.074	-0.01
DTWD1 (UniProt Q8N5C7)	0.05	-0.042	0.023	0.081	-0.072	0.115	-0.013	0.036	-0.172	-0.027	-0.081	-0.196	-0.07	-0.054	0.018	-0.033	0.036	0.057	-0.046	0.089
EXOC6 (UniProt Q8TAG9)	-0.054	-0.028	0.104	0.032	0.133	0.104	0.022	0.009	0.075	-0.018	-0.224	-0.443 (active)	0.102	-0.06	-0.051	0.014	0.033	0.009	0.06	-0.23
EIF4E isoform 2 (UniProt P06730)	0.044	-0.035	0.008	0.02	-0.078	0.078	0.109	-0.086	0.012	-0.07	-0.012	-0.044	0.021	0.053	-0.01	-0.061	0.036	-0.017	-0.146	0.199
DNAAF2 (UniProt Q9NVR5)	-0.037	-0.043	-0.046	-0.038	-0.034	0.043	-0.038	-0.065	0	-0.009	0.11	-0.113	-0.031	-0.012	0.029	0.095	0	-0.06	0.042	-0.279 (active)
FADS3 (UniProt Q9Y5Q0)	0.031	-0.002	-0.012	0.031	-0.096	0.01	0.026	-0.069	-0.108	0.042	-0.02	0.095	0.013	-0.016	0.046	-0.116	-0.05	-0.019	-0.13	-0.231
DPP8 (UniProt Q6V1X1)	-0.109	-0.026	-0.031	0.021	0.082	-0.056	-0.05	-0.176	-0.026	0.014	0.143	0.007	-0.025	-0.045	0.019	0.002	-0.057	0.02	-0.047	-0.106
EFL1 (UniProt Q7Z2Z2)	-0.025	0.004	0.016	0.012	-0.11	0.04	0.036	0.008	0.004	0.05	-0.024	-0.245 (active)	0.014	0.008	-0.008	-0.006	0.025	0.019	-0.037	-0.091
DHPS (UniProt P49366)	-0.074	0.016	0.034	0.161	-0.079	0.067	0.008	-0.015	-0.001	0.01	0.045	0.028	0.001	0.046	-0.002	0.014	-0.012	-0.01	-0.017	-0.049
CUX1 isoform 3 (UniProt P39880)	-0.039	0.016	0	-0.001	-0.013	0.043	0.025	0.065	0.002	0.013	0.008	-0.153	0.036	0.027	-0.041	-0.008	-0.019	0.125	0.004	-0.123
EDC3 (UniProt Q96F86)	-0.046	0.085	0.021	0.037	0.088	0.046	0.008	0.1	0.049	0.055	-0.006	-0.192	0.057	0.003	-0.03	-0.031	0.058	0.067	0.094	-0.251
DYNC1LI2 (UniProt O43237)	0.013	-0.093	-0.049	-0.193	0.646 (active)	0.001	-0.027	0.076	0.017	0.05	0.324	-0.021	-0.181	-0.072	-0.085	-0.041	0.024	0.052	-0.007	0.101
CTSB (UniProt P07858)	-0.035	-0.069	0.022	0.029	-0.059	-0.041	-0.008	-0.025	-0.007	0.015	-1.16 (active)	-1.72 (active)	-0.009	-0.011	0.017	-0.047	0.021	-0.007	-0.07	-0.936 (active)
